# GPR151 ag = activates the human receptor GPR151 | activation, % at 11.2 µM | Q8TDV0 | 650,000 compounds, 1% hits | AID 1508602 | PathHunter beta-arrestin GPR151 cells, luminescence; in the data active = activation above about 4.9%;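 note: 0% = median of compound wells and 100% = cells with positive control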
# FBW7 activator = human FBW7 E3 ligase activation, primary screen; normalized activity (activation), % at 26.1 µM; AID 1259310; 650,000 compounds, 0.13% hits; AlphaScreen FBW7–phospho-cyclin E peptide binding, activator screen; in the data active = normalized activity above about 1.9%;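 note: purified mutant Fbw7 with reduced substrate affinity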
# MITF inh = human MITF inhibition, primary screen. O75030. AlphaScreen MITF homodimerization, bead proximity signal. inhibition, % at 2.6 µM. 650,000 compounds, 0.91% hits. AID 1259374; in the data active = inhibition above about 50%;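 note: 0% = vehicle wells with protein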
# Target sequence (O75030 whole entry, looked up): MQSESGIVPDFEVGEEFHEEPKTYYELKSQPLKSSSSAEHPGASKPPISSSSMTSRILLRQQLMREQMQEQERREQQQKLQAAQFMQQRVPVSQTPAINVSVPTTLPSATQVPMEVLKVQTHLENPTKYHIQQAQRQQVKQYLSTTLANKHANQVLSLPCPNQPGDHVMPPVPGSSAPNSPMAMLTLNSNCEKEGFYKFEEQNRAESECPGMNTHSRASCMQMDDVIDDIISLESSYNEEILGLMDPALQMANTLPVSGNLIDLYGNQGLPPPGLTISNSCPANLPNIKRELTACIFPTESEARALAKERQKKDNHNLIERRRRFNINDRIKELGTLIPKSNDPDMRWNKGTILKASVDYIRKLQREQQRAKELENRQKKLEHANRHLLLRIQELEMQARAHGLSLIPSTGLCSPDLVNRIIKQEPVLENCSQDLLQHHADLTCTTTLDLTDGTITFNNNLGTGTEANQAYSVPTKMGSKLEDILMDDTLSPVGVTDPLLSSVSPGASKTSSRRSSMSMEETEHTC
# TEAD-YAP inh = TEAD-YAP interaction inhibition; HEK-TIYL cells, TEAD-Gal4/YAP UAS-luciferase luminescence; inhibition, % at 9.12 µM; 640,000 compounds, 1.4% hits; AID 1259422; in the data active = inhibition above about 32%;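 note: 0% = median of test compound wells and 100% = reference inhibitor wells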
# GPR151 conf act = confirmation of human GPR151 activators; activation, % at 11.2 µM; shares compounds with GPR151 ag; 6,700 tested, under 10 active; AID 1508609; GPR151 PathHunter beta-arrestin cells, luminescence, 90 min; % of EA-reagent control over plate median;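 active = mean percent activation across replicates above the confirmation screen cutoff of 4.91%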
# GPR119 ag = counter-screen for GPR151 activators: effect on human GPR119. shares compounds with GPR151 ag. GPR119 PathHunter beta-arrestin cells, luminescence, 90 min; 0 = compound-well median, 100 = enzyme-acceptor control. activation, % at 11.2 µM. 6,700 compounds, 0.3% hits;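 active = mean percent activation in the counterscreen above 29.09%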;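 note: counterscreen on off-target GPR119 to flag nonselective hits from the GPR151 activator screen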
# Numbers without * were called inactive; · = not tested or not shown; ! = a repeat was not active. The list is not random: actives were taken first. Their share in the collection is about 3.5%.
SMILES,GPR151 ag,FBW7 activator,MITF inh,TEAD-YAP inh,GPR151 conf act,GPR119 ag
CCOC(=O)CSc1nc2nccnc2c(=O)n1Cc1ccccc1,5.0*,0,5,1,0,-1
COCCNc1nc2ccccn2c(=O)c1/C=C1\SC(=S)NC1=O,5.0*!,0,-5,2,-1,-10
CCOCCCNC1CCN(c2ccc(NC(=O)c3cccc(Cl)c3)cc2)CC1,17*,0,12,27,0,21
CCCCC(=O)Nc1ccc(C(=O)NNC(=O)c2ccc(Cl)cc2Cl)cc1,0,0,-4,12,·,·
COc1cc(NC(=O)c2cccc(-n3cc(NC(=O)N[C@@H](C)c4ccccc4)cn3)c2)ccc1N1CCOCC1,5.7*,0,10,3,0,-4
COc1ccc(C2C(C(=O)O)c3ccccc3C(=O)N2C)cc1O (stereo not given),-1,0,9,3,·,·
CCN(CC)c1nc(Nc2nc3ccccc3n2C)nc(NC2CC2)n1,7.5*,0,17,6,0,1
CCN1CCN(CCCNC(=O)c2ccc(CNc3nc(=S)[nH]c4ccccc34)cc2)CC1,1,0,4,1,·,·
CCOc1ccc2ccc(OCC)c(C=C3C(=O)NC(=O)NC3=O)c2c1,-1,0,18,-30,·,·
CCc1ccccc1NC(=O)c1ccc(F)c(S(=O)(=O)N2CCN(c3ccccc3)CC2)c1,0,1,13,-5,·,·
O=C(NC1CCCCC1)c1ccc(F)c(F)c1,5.8*,0,-10,8,0,-18
O=C(c1ccccc1)c1ccc(-n2ccnc2)c([N+](=O)[O-])c1,7.3*,0,8,3,0,3
O=C(CC1(O)C(=O)N(Cc2cccc(F)c2)c2ccccc21)c1cccs1 (stereo not given),1,0,20,10,·,·
CCCNc1nc(Nc2ccc(C)cc2)nc(N2CCCC2)n1,4.9*,0,-1,5,0,-5
O=C1c2cccnc2C(=O)N1c1ccc(Oc2ccccc2)cc1,0,0,21,-29,·,·
Cc1ccc(C2=C/C(=C/c3ccc(C)c([N+](=O)[O-])c3)C(=O)O2)c(C)c1,0,0,0,-18,·,·
CCn1c(=N)n(CC(=O)c2ccc(C)cc2)c2ccccc21,-1,1,7,-17,·,·
S=C(NCCc1ccccc1)NCC(c1cccnc1)N1CCOCC1 (stereo not given),9.3*,0,-4,3,1,9
CCc1ccc(OCC(=O)NCc2ccccc2OC)cc1,5.1*,0,8,3,-1,-5
CCCNc1cc(C)nc(-c2ccc(C(=O)N3CCN(C)CC3)cc2)n1,-2,0,-6,-43,·,·
O=C(Nc1cccc(Br)c1)c1ccc2c(c1)OCO2,-3,0,5,-14,·,·
COc1cccc2cc(C(=O)c3ccc([N+](=O)[O-])cc3)oc12,7.3*,0,10,-13,0,-10
Cc1ccc(Nc2ccn3ncc(-c4cccc(Cl)c4)c3n2)cc1NS(C)(=O)=O,0,2,20,-3,·,·
CCOc1cc(C2C(C(=O)OC)=CN(Cc3ccc(Cl)cc3)C=C2C(=O)OC)ccc1O,-1,0,-2,-4,·,·
CC(=O)c1ccc(NC(=O)CSc2nc(C)nc3sc(C)c(C)c23)cc1,1,0,10,11,·,·
SMILES,GPR151 ag,FBW7 activator,MITF inh,TEAD-YAP inh,GPR151 conf act,GPR119 ag
Cc1cnc(Cl)nc1NCc1ccccc1,5.6*,0,5,-10,0,3
CC(C)[C@H](NC(=O)c1ccco1)C(=O)OCC(N)=O,1,0,2,6,·,·
Cc1nn(-c2ccccc2)c(Cl)c1CNCCCOC(C)C,-1,0,34,-3,·,·
CCOc1cccc(C(=O)Nc2ccc(N3CCOCC3)c(Cl)c2)c1,-1,0,6,-17,·,·
COc1ccc(-c2cc(N)ncn2)cc1,1,0,6,-17,·,·
Cc1ccc2c(c1)/C(=C\c1ccc(Br)cc1)c1cc3ccccc3nc1-2,6.1*,0,-2,5,-1,-8
COc1ccc(CCNC(=O)c2csc(Nc3ccc(C(F)(F)F)cc3)n2)cc1,6.2*,0,10,-11,0,2
CSCCC(NC(C)=O)C(=O)Oc1ccc2c3c(c(=O)oc2c1)CCCC3 (stereo not given),5.4*!,1,15,4,0,-4
O=C(Cn1nc(-c2ccncc2)nc1SCC(=O)NC1CCCC1)Nc1nccs1,-3,-1,8,-13,·,·
Cc1ccc(NC(=O)Cn2nnc(S(=O)(=O)c3ccccc3)c2N)c(C)c1,0,0,-13,-20,·,·
O=C(Cn1cncn1)NN=C1c2ccccc2-c2ccccc21,5.2*,0,-3,-5,1,6
COc1ccc(C(C)=O)cc1COC(=O)c1cccc(C)c1C,1,0,-2,10,·,·
O=C(CN1C(=O)C(=O)c2ccccc21)NC1CCCCCC1,2,-1,11,-2,·,·
Cc1ccc(-n2c(-c3ccc4[nH]c(C)c(C)c4c3)n[nH]c2=S)cc1,5.5*,0,8,-27,1,-4
O=C(N/N=C\c1ccccc1O)c1cccc(Br)c1,-1,-1,13,-14,·,·
CCOC(=O)C1=CN(C)C=C(C(=O)OCC)C1c1ccc(OC)c(OCc2ccccc2)c1,7.2*,1,-1,-4,0,0
COc1ccccc1CNC(=O)COc1ccc(Br)cc1Cl,12*,0,11,2,-1,-10
O=[N+]([O-])c1ccccc1S(=O)(=O)N1CCN(CC2CC=CCC2)CC1 (stereo not given),1,0,31,2,·,·
COc1ccc(CC(=O)O/N=C(\N)c2ccc(Br)cc2)cc1,1,0,16,-1,·,·
Cc1ccc2sc(NC(=O)/C=C/C(=O)O)nc2c1,-3,0,11,14,·,·
O=C1CSC(=O)N1C1CCCCC1NC(=O)C1(c2cccs2)CCCC1 (stereo not given),5.5*,0,-1,3,-1,-8
CC(C)c1ccc(NC(=O)CN(c2ccc(Cl)cc2)S(C)(=O)=O)cc1,6.2*,0,-18,-67,1,14
CC(C)NC(=O)C1CCN(C(=O)N2CCOc3ccccc32)CC1,-1,0,0,-4,·,·
CC(=O)NC(=O)c1cc2ccccc2oc1=Nc1ccccc1F,0,0,0,-47,·,·
COC(=O)C1=C(C)NC(=S)NC1c1cc(OC)c(OCC#N)cc1Br (stereo not given),1,0,-3,-5,·,·
Cc1ccc(C(=O)COC(=O)CCCC(=O)NC2CCCCC2)cc1C,1,0,-3,14,·,·
Cn1nc(C(=O)NCc2ccc(F)cc2)c2c1-c1ccccc1OC2,12*,0,-6,-10,1,-1
